ELG1 repair inh: blocks ELG1-dependent DNA repair in HEK293T cells; HEK293T ELG1-luciferase reporter, luminescence, 16 h; DNA damage induced by 5-fluorouridine; Potency, µM (top dose mostly 46.1 µM), usual class: inhibitors; 2.3% of 330,000 active; AID 504467; further: nearly all actives have a fitted effect of over 55% in size
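In this reporter screen, reduction of luminescence relative to DMSO vehicle indicated activity. Compounds and 5-fluorouridine were added together to 2,000 cells per well, incubated for 16 hr at 37 °C, then developed with ONE-Glo.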
Gal4-VP16 FLuc: counter-screen for ROR gamma inhibitors: Gal4-VP16 reporter | Drosophila S2 Gal4-VP16 UAS-luciferase, luminescence, 20 h | Potency, µM (highest dose often 53.6 µM), hits mostly inhibitors | 3.5% of 310,000 active;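 further: Gal4-VP16 expression switched on by copper sulfate through the metallothionein promoter; nearly all actives have a fitted effect of over 50% in size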
p53 reactivation: re-activators of mutant p53; H1299 p53-A138V BP100-luciferase reporter, luminescence, 24 h; Potency, µM (series often up to 92.2 µM), most hits filed as activators; 0.063% of 320,000 active; further: nearly all actives have a fitted effect of over 45% in size
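p53-null H1299 cells stably carrying temperature-sensitive p53-A138V and a BP100-luciferase reporter were pinned with compounds (4-point, 1:5 series) and held 24 hrs at 37 deg C. Luminescence was read 10 min after detection reagent.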
BRCA1 expr up: BRCA1 expression activation; MCF7-BRCA1-FFLuc reporter, luminescence, 48 h; response scale: scaled: vehicle 0%, 10 µM genistein 100%; Potency, µM (top dose mostly 46.1 µM), most hits filed as activators; 1.1% of 380,000 active; AID 624202; further: nearly all actives have a fitted effect of over 80% in size
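48 h compound treatment of MCF7-BRCA1-FFLuc cells (phenol-red free MEM, 37 °C), then 15 min with luciferase substrate and luminescence imaging.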
Giardia kill: Giardia lamblia killing. Giardia lamblia trophozoite viability. activity change, % at 7.66 µM, hits read low. 0.15% of 340,000 active. AID 540267; in the data active means activity change below about -80%; inconclusive means between about -30% and that limit;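 further: parasites exposed to compound for two days anaerobically before the ATP read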
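Each well holds 100 Giardia trophozoites and compound. After two days (48 hrs) at 37 deg C in anaerobic conditions, ATP is quantified by luminescence.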
RORg inh: inhibitors of mouse ROR gamma transcriptional activity; AID 2551; 5.4% of 310,000 active; Potency, µM (highest dose often 53.6 µM), actives largely listed as inhibitors; Drosophila S2 Gal4-RORgamma UAS-luciferase reporter, 20 h; further: nearly all actives have a fitted effect of over 60% in size
Target sequence (P51450 whole entry, looked up, the tested form may be a part): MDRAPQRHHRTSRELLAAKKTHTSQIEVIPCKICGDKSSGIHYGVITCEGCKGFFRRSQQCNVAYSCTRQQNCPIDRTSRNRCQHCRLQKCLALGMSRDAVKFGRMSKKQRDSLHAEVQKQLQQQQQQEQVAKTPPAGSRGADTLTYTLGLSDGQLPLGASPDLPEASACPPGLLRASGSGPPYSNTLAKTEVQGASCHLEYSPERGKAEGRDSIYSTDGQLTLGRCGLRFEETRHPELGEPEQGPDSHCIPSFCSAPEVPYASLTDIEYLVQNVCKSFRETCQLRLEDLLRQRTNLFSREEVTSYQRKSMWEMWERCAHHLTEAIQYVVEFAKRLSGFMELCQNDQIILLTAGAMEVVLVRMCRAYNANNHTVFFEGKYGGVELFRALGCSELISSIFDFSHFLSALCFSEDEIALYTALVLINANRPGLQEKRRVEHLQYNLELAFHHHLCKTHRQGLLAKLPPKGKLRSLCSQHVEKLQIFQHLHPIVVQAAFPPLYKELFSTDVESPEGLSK
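ROR gamma transcriptional activity was tracked as Gal4-UAS luciferase output in stably transfected Drosophila Schneider cells, with compound added 1 hr before 700 uM copper sulfate induction and a 20 hr ambient-temperature incubation.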
Each line names hits and unclear results; the compound was inactive in the other large screens. Shown are actives, neighbours in structure and some others; about 7.6% of the full set was active somewhere. Unless noted, the call rests on the fitted dose curve; in most records, active means well fitted curve in the direction sought with a large enough effect; inconclusive means small, poorly fitted or top-dose-only effect, or another doubt; inactive means no such curve, though single readings can be large; an effect the other way counts as inactive or inconclusive.

Cc1nn(CCC#N)c2[nH]c(=O)cc(C(F)(F)F)c12	none
Cc1cnn(-c2nc(-c3ccccc3)cc(-c3ccccc3)n2)c1	ELG1 repair inh 21µM, Gal4-VP16 FLuc 11µM, RORg inh 3.2µM
CCCCCC1=C2CNC(CCC)(C(=O)OC)C=C2C(C)C1=O (stereo not drawn)	none (no result: ELG1 repair inh, p53 reactivation, BRCA1 expr up, Giardia kill)
CCC(C)NC(=O)c1cc2cc3ccc(OC)cc3nc2o1 (stereo not drawn)	ELG1 repair inh inconclusive, p53 reactivation inconclusive, BRCA1 expr up 11µM, RORg inh inconclusive
COc1ccc(CCNC(=O)CCN2C(=O)[C@@H]3Cc4ccccc4CN3C2=O)cc1OC	ELG1 repair inh inconclusive
Oc1ccc(-c2n[nH]c(C(F)(F)F)c2-c2ccccc2)c(O)c1	ELG1 repair inh inconclusive, Gal4-VP16 FLuc 1.6µM, RORg inh 5.6µM
O=C(COc1ccccc1Cl)NC(=S)Nc1cccc(NC(=O)c2ccccc2Cl)c1	none
CCOC(=O)c1nnn(CC(=O)N2N=C(c3cc(C)ccc3C)CC2c2ccc(OC)cc2)c1C(=O)OCC (stereo not drawn)	none
COc1cc(C(=S)N2CCOCC2)cc(Br)c1OS(=O)(=O)c1ccccc1	ELG1 repair inh 16µM
S=C(NCc1cccs1)Nc1cc(Cl)cc(Cl)c1	ELG1 repair inh inconclusive, Gal4-VP16 FLuc inconclusive, RORg inh 12.6µM
Cc1cc(C(=O)NCC(=O)Nc2c(C)cccc2C)c2ccccc2n1	ELG1 repair inh inconclusive, Giardia kill inconclusive (no result: Gal4-VP16 FLuc, RORg inh)
CC1CCCCN1C(=O)CSc1nnc2ccccn12 (stereo not drawn)	ELG1 repair inh inconclusive (no result: Gal4-VP16 FLuc, RORg inh)
CCOc1ccc(NC(=O)CN(C)C(=O)CSCc2ccc(C)cc2)cc1OCC	ELG1 repair inh 7.3µM (no result: Gal4-VP16 FLuc, RORg inh)
C=CCCCCCCCCc1nc(SCC(C)=O)n[nH]1	ELG1 repair inh 23µM
CN(C)c1cccc(C(=O)N/N=C/c2ccsc2)c1	ELG1 repair inh inconclusive, p53 reactivation inconclusive, BRCA1 expr up 10µM, RORg inh inconclusive
NS(=O)(=O)c1ccc(NC(=S)NCc2ccc(Cl)cc2)cc1	none
Cc1cc(NC(=O)COC(=O)c2ccc(S(=O)(=O)C(F)F)cc2)n(-c2ccccc2)n1	none (no result: Gal4-VP16 FLuc, RORg inh)
Cc1ccc(S(=O)(=O)CCC(=O)OCC(=O)c2c(N)n(CC(C)C)c(=O)n(C)c2=O)cc1	RORg inh inconclusive
COc1ccc(CCNC(=O)COC(=O)c2ccccc2NCCO)cc1OC	none (no result: Gal4-VP16 FLuc, RORg inh)
COc1ccc(Cc2nc3ccc(C(=O)NCC(C)(C)OC)cc3o2)cc1	ELG1 repair inh inconclusive, BRCA1 expr up 10µM
CSc1ccc(-c2nnn(Cc3ccc(C)cc3)n2)cc1	ELG1 repair inh inconclusive, Gal4-VP16 FLuc inconclusive, p53 reactivation inconclusive, BRCA1 expr up 10µM, RORg inh inconclusive
CC1CCCC(NC(=S)Nc2ccc(SC(F)F)cc2)C1C (stereo not drawn)	Gal4-VP16 FLuc 5µM, RORg inh 0.5µM
O=C(CCN1CCN(c2ccccc2)CC1)N/N=C/c1ccccc1OC(F)F	ELG1 repair inh 12µM, Gal4-VP16 FLuc inconclusive, RORg inh 11µM
CC(=O)NC1=C(NC2CCS(=O)(=O)C2)C(=O)c2ccccc2C1=O (stereo not drawn)	ELG1 repair inh inconclusive, Gal4-VP16 FLuc 18µM, RORg inh inconclusive
CCCCC1(C)Cc2ccccc2C(=S)N1 (stereo not drawn)	Gal4-VP16 FLuc 5.6µM, RORg inh 1µM
CCOC(=O)C1(Cc2ccccc2)CCCN(C2CCCC2)C1 (stereo not drawn)	none
O=C(CCl)N1N=C(c2ccco2)CC1c1cccs1 (stereo not drawn)	ELG1 repair inh inconclusive, Gal4-VP16 FLuc 16µM, RORg inh 10µM
Cc1ccc(C(=O)O/N=C/c2c(N3CCOCC3)n(C)c3ccccc23)cc1	ELG1 repair inh inconclusive, Gal4-VP16 FLuc 3.5µM, RORg inh 1.1µM
Cc1ccc(NC(=S)N(CCN(C)C)C(C)c2ccco2)cc1Cl (stereo not drawn)	Gal4-VP16 FLuc inconclusive, Giardia kill inconclusive, RORg inh 13µM
Cc1ccc(C)c(Nc2c(F)c(F)c(F)c(F)c2C(=O)O)c1	none
COc1ccc(NC(=O)c2cccs2)cn1	ELG1 repair inh inconclusive, Giardia kill inconclusive
Cc1nn2c(Nc3ccccc3)c3c(nc2c1-c1ccccc1)CCC3	ELG1 repair inh inconclusive, Gal4-VP16 FLuc 5µM, RORg inh 2.8µM
CC1(C)CC(=O)C(C=Nc2ccc(C(=O)c3ccccc3)cc2N=CC2=C(O)CC(C)(C)CC2=O)=C(O)C1	RORg inh 15.8µM
ClCc1nc2ccccc2n1Cc1ccccc1	none
COc1cc(C(=O)NCCN2C(=O)S/C(=C\c3cccs3)C2=O)cc(OC)c1OC	none
c1ccc(C2=NNC(=NC3CC3)SC2)cc1	ELG1 repair inh inconclusive, Gal4-VP16 FLuc 12.6µM, RORg inh 14.1µM
O=C(/C=C\Nc1ccc2c(c1)OCO2)c1ccccn1	ELG1 repair inh inconclusive, Gal4-VP16 FLuc 2.2µM, BRCA1 expr up inconclusive, Giardia kill inconclusive, RORg inh 1.1µM
CC1(C(=O)NCCC#N)CCN1C(=O)C1(c2ccccc2)CCCC1 (stereo not drawn)	none (no result: ELG1 repair inh, Gal4-VP16 FLuc, p53 reactivation, Giardia kill, RORg inh)
CCn1nc(NC(C)=O)c2cc3ccc(C)cc3nc21	none
COc1ccc(/C=C/c2nc3ccccc3n2Cc2ccccc2OC)cc1	ELG1 repair inh inconclusive, p53 reactivation inconclusive, RORg inh 14.1µM
Cc1ccc(NC(=O)Nc2cccnc2)cc1NC(=O)Nc1cccnc1	ELG1 repair inh 8.2µM
COc1ccc(NC(=O)c2ccc(NC(=O)c3cccs3)cc2)cc1	ELG1 repair inh inconclusive, Gal4-VP16 FLuc inconclusive, RORg inh 7.08µM
Cc1ccnc(Nc2nc(-c3ccc(F)cc3)cs2)c1	ELG1 repair inh inconclusive, Gal4-VP16 FLuc inconclusive, RORg inh 11µM (no result: p53 reactivation)
C=CCN(C(=O)Nc1ccc(OC)cc1)c1nnc(-c2ccncc2)s1	ELG1 repair inh inconclusive, RORg inh inconclusive (no result: p53 reactivation)
Cn1c(O)c(N=Nc2ccccc2)c2ccccc21	none
O=C(OCc1ccccc1F)c1ccc2c(c1)-c1ccccc1C2=O	ELG1 repair inh inconclusive, p53 reactivation inconclusive, BRCA1 expr up 7.1µM
Cc1ccc(C(=O)Nc2ccc(N3CCOCC3)cc2)cc1	ELG1 repair inh inconclusive, p53 reactivation inconclusive, BRCA1 expr up 8.91µM
CCc1cc(-c2n[nH]c(C)c2-c2nc(C)cs2)c(O)cc1OC	Gal4-VP16 FLuc inconclusive, RORg inh 13µM
CCn1c2ccccc2c2cc(NC(=O)COC(=O)Cc3cn4ccsc4n3)ccc21	ELG1 repair inh inconclusive
CC(C)CC(=O)Nc1ccccc1N1CCN(c2ccc(F)cc2)CC1	ELG1 repair inh inconclusive

Bioassay records from PubChem.
